What was measured:
[1] = biological target: T1, Mitogen-activated protein kinase 12 (Homo sapiens) (UniProt P53778); conditions: at 1 µM
T1 sequence (whole entry): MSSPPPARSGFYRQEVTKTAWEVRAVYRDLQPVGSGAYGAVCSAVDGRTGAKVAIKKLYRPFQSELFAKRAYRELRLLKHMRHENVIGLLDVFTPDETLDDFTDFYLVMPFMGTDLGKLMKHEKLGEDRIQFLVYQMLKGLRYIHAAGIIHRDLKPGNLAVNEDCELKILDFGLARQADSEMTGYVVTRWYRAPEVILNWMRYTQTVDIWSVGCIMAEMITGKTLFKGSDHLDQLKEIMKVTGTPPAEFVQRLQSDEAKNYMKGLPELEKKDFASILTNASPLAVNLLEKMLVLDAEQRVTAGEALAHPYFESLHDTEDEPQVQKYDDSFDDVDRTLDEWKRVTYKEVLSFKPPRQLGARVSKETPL

[2] = biological target: T1, Mitogen-activated protein kinase 12 (Homo sapiens); conditions: at 10 µM

Compound	residual activity [1] [%]	residual activity [2] [%]
Cc1ccc(NC2=CC(=O)c3sc(C)nc3C2=O)cc1	87	102
N#C/C(=C(\N)Sc1ccc(N)cc1)c1ccccc1C(F)(F)F	104	105
COc1cc2nccc(Oc3ccc(NC(=S)NC(=O)c4ccccc4C)cc3)c2cc1OC	99	94
COc1ccc(CNc2nc(N(CCO)CCO)nc3c2ncn3C(C)C)cc1	109	99
COc1ccc(S(=O)(=O)N(CCO)c2ccccc2CN(C)C/C=C/c2ccc(Cl)cc2)cc1	99	95
Cc1nc2cc3nc(-c4cccs4)cnc3cc2n1C	114	100
COc1cc2ncnc(Nc3ccc(O)c(Br)c3)c2cc1OC	98	97
NC(=O)Nc1sc(-c2ccc(F)cc2)cc1C(N)=O	90	82
COc1ccc(C(=O)Nc2sc3c(c2C(N)=O)CCCC3)cc1OC	95	83
O=C1NC(=O)C(c2c[nH]c3ccccc23)=C1c1c[nH]c2ccccc12	99	51
O=Nc1c(-c2c(O)[nH]c3ccccc23)[nH]c2ccccc12	95	84
N#C/C(=C1/Nc2ccccc2S1)c1ccnc(NCCc2cccnc2)n1	96	72
O=C(CCCc1ccc(-c2ccccc2F)cc1)Nc1ccc(O)cc1	101	100
O=C(Nc1cccc(Nc2nccc(Nc3cccc(C(F)(F)F)c3)n2)c1)C1CC1	98	95
COc1cc2ncnc(Nc3cccc(Cl)c3)c2cc1OC	116	103
CCOC(=O)c1c(C)[nH]c(/C=C2\C(=O)Nc3ccccc32)c1C	99	95
O=C1NC(=O)c2c1c1c3ccccc3[nH]c1n1cncc21	95	87
O=c1cc(N2CCOCC2)oc2c1ccc1ccccc12	104	90
Cn1cnc2cc3c(Nc4cccc(Br)c4)ncnc3cc21	104	89
COc1ccc(Cl)cc1NC(=O)Nc1cc(C)nc2ccccc12	95	85
Nc1ncnc2[nH]nc(Nc3ccc(F)cc3)c12	101	96
Cc1ccc(S(=O)(=O)/C=C/C#N)cc1	92	92
COc1cc2ncnc(N3CCN(C(=O)Nc4ccc(Oc5ccccc5)cc4)CC3)c2cc1OC	93	99
CC(C)n1cnc2c(NCc3ccccc3)nc(NCCCO)nc21	100	101

Compound	residual activity [1] [%]	residual activity [2] [%]
Nc1nc(Nc2ccc(S(N)(=O)=O)cc2)nn1C(=O)c1c(F)cccc1F	–	67
NC(=O)c1ccc2[nH]c(-c3ccc(Oc4ccc(Cl)cc4)cc3)nc2c1	93	92
O=c1cc(N2CCNCC2)oc2c(-c3ccccc3)cccc12	92	105
O=[N+]([O-])c1ccc(-c2nc(-c3ccc(F)cc3)c(-c3ccncc3)[nH]2)cc1	101	93
Oc1n[nH]c2nnc(-c3c(-c4ccccc4)nn4ccccc34)cc12	96	90
Nc1ncnc2c1c(-c1ccc(Oc3ccccc3)cc1)cn2C1CCCC1	99	97
CNc1cc2c(Nc3cccc(Br)c3)ncnc2cn1	105	95
CCCCc1c(-c2ccc(OC)cc2)[nH]c2nccnc12	103	112
COc1cccc(-c2cc(=O)c3ccccc3o2)c1N	102	96
O=C(O)/C=C/c1cc(Br)c(Br)c(Br)c1Br	110	90
Oc1c2ccccc2c2c3c(cccc13)N=N2	82	61
CC(C)c1nn(-c2c(Cl)cccc2Cl)c2nc(Cc3ccc(OCCO)cc3)[nH]c(=O)c12	105	101
Cc1cc2ncc(-c3ccccc3)nc2cc1C	100	100
Cc1cccc(-c2[nH]c(C(C)(C)C)nc2-c2ccc3c(c2)OCO3)n1	104	100
CC[n+]1c(/C=C/N(C)c2ccccc2)n(-c2ccccc2)c2ccc(-c3nc4ccccc4s3)cc21	111	94
CCC(=O)Nc1ccc2ncnc(Nc3cccc(Br)c3)c2c1	101	93
NCCNc1ncc(C(N)=O)c(Nc2cccc(C(F)(F)F)c2)n1	103	106
CC#CC(=O)Nc1cc2c(Nc3ccc(F)c(Cl)c3)ncnc2cn1	103	95
N#CC(C#N)=C(N)/C(C#N)=C/c1ccc(O)cc1	–	92
O=C1C(Cl)=C(N2C(=O)CCC2=O)C(=O)c2ccccc21	96	99
Cn1cc(/C=C2\C(=O)Nc3ccc(S(N)(=O)=O)cc32)c2ccccc21	99	104
Oc1cccc(-c2nc(N3CCOCC3)c3oc4ncccc4c3n2)c1	–	86
O=C(Nc1cccc(Nc2cc(Nc3cccc(C(F)(F)F)c3)ncn2)c1)C1CC1	94	92
CO[C@H]1C[C@@H]2CC[C@@H](C)[C@@](O)(O2)C(=O)C(=O)N2CCCC[C@H]2C(=O)O[C@H]([C@H](C)C[C@@H]2CC[C@@H](O)[C@H](OC)C2)CC(=O)[C@H](C)/C=C(\C)[C@@H](O)[C@@H](OC)C(=O)[C@H](C)C[C@H](C)/C=C/C=C/C=C/1C	95	94

Source: ChEMBL document CHEMBL2218924, “A broad activity screen in support of a chemogenomic map for kinase signalling research and drug discovery” (Biochem J, 2013)
